Source: PubChem BioAssay (NCATS)
Inconclusive results are not listed. Values without a mark were called inactive. Calls come from the whole dose curve.

Assay: Cell Viability - MRC5 (AID 434);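 note: potency reflects cytotoxicity seen as loss of intracellular ATP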
Conditions: MRC5 lung fibroblast viability, qHTS
From the text: NIH Chemical Genomics Center [NCGC]
NIH Molecular Libraries Screening Centers Network [MLSCN]
National Institutes of Environmental Health Sciences [NIEHS]
National Toxicology Program [NTP]
We have developed a 1536-well cell-based assay for quantitative high throughput screening (qHTS) against a number of cell lines to determine in vitro cytotoxicity of small molecules. This particular assay uses the MRC5 cell line which is derived from normal human lung fibroblasts.
NCGC Assay Protocol Summary:
The CellTiter-Glo luminescent cell viability assay (Promega) is a homogeneous method to measure the number of viable cells in culture. The end point readout of this assay is based on quantitation of intracellular ATP, an indicator of metabolic activity, using the luciferase reaction. Luciferase catalyzes the oxidation of beetle Luciferin to oxyluciferin and light in the presence of ATP. The luminescent signal is proportional to amount of ATP present.
Using the CellTiter-Glo luminescent cell viability assay, the amount of cellular ATP was measured in the MRC5 cell line with complete culture medium following compound treatment for 40 hours. The assay was performed in opaque white Kalypsys 1536-well plates. In the screen, tamoxifen and doxorubicin were used as positive controls. Library compounds were measured for their ability to cause acute toxicity in the cell line, as reflected by a decrease in intracellular ATP levels, in a concentration-dependent manner. Data were normalized to the controls for basal activity (DMSO only) and 100% inhibition (100 uM tamoxifen). AC50 values were determined from concentration-response data modeled with the standard Hill equation.
qHTS protocol for CellTiter Glo MRC5 cellular assay
[Step] [Parameter] [Value] [Description]
1. Reagent; 5 uL; 1500 MRC5 cells/well
2. Time; 5 hr; 37 °C incubation
4. Controls; 23 nL; Tamoxifen 0.34 uM to 100 uM & Doxorubicin 0.02 nM to 100 uM
5. Time; 40 hr; 37 °C incubation
6. Reagent; 5 uL; CellTiter Glo reagent
7. Time; 20 min; Room Temperature
8. Detection; Luminescence; Viewlux plate reader
Keywords: cell viability, cytotoxicity, MRC5 cell line, luminescence, NTPHTS, NTPHTS_NCGC, NIEHS, EPA, DSSTox, MLSMR, MLSCN, NIH Roadmap, qHTS, NCGC
Potency is the fitted concentration of half-maximal effect.

SMILES	Potency [µM]
CC(C)=O	> 92
O=C(O)CCC(=O)C(=O)O	> 92
CCCCC/C=C\C/C=C\CCCCCCCC(=O)O	> 92
IC(I)I	> 92
Cc1ccccc1	> 92
CC1=C(/C=C/C(C)=C/C=C/C(C)=C/CO)C(C)(C)CCC1	> 92
O=CCCCC=O	> 92
CCCCCCCC/C=C\CCCCCCCC(=O)O	> 92
O=S(=O)(O)O	> 92
CCCCCCCC(=O)O	> 92
Nc1ccn([C@H]2CS[C@@H](CO)O2)c(=O)n1	> 92
CC(O)CO (stereo not given)	> 92
CC1=C2[C@@H]([C@H](C)CC[C@H]2/C=C(\C)C(=O)O)[C@H](O)C1	> 92
CCOc1ccc2c(c1)C(C)=CC(C)(C)N2	> 92
CCOC(C)=O	> 92
